According to the antibiotic and cytotoxicity screens of Wong et al. (2023):
Among all 39,000 compounds or so, about 3,300 (8.5%) were called active. The list comes from a sample in which actives are over-represented; it also holds similar structures and randomly drawn compounds.

Tested on: HepG2
Test: cytotoxicity call (relative viability < 0.9)
Details: 10 µM

SMILES | cytotoxicity call
C[C@H](CO)N1C[C@H](C)[C@@H](CN(C)S(=O)(=O)c2ccc(Cl)cc2)OCCCC[C@H](C)Oc2ccc(NS(=O)(=O)c3cccs3)cc2C1=O | inactive
O=C(C[C@H]1CC[C@H]2[C@@H](COC[C@@H](O)CN2S(=O)(=O)c2ccc(F)cc2)O1)NCCN1CCCCC1 | inactive
COc1ccccc1S(=O)(=O)N(C)C[C@@H]1Oc2c(NC(=O)Nc3cccc4ccccc34)cccc2C(=O)N([C@@H](C)CO)C[C@H]1C | inactive
COc1ccc2c(c1)C(=O)C(=O)N2 | inactive
C[C@H]1CN([C@@H](C)CO)C(=O)c2c(c3ccccc3n2C)-c2ccccc2CO[C@H]1CN(C)S(=O)(=O)c1ccc(C(F)(F)F)cc1 | inactive
C[C@H](CO)N1C[C@H](C)[C@H](CN(C)Cc2ccc(C(F)(F)F)cc2)OCCCC[C@H](C)Oc2ccc(NC(=O)CCC(F)(F)F)cc2C1=O | inactive
CC(=O)OC1CC2C(C)(C)C(O)CCC2(C)C2CCC3(C)C(c4ccoc4)OC(=O)C4OC43C12C (stereo not drawn) | inactive
CC(C)c1ccc(/C=C/C(=O)O)cc1 | inactive
Cc1noc(C)c1S(=O)(=O)Nc1ccc2c(c1)C(=O)N([C@@H](C)CO)C[C@@H](C)[C@H](CN(C)S(=O)(=O)c1cn(C)cn1)OCCCC[C@@H](C)O2 | inactive
Cc1nc(-c2ccccc2)cs1 | inactive
C[C@H](CO)N1C[C@H](C)[C@@H](CN(C)Cc2ccc(C(F)(F)F)cc2)Oc2ccc(NC(=O)Nc3ccc4c(c3)OCO4)cc2C1=O | inactive
C[C@@H]1CCCCO[C@@H](CN(C)C(=O)Nc2cccc3ccccc23)[C@H](C)CN([C@@H](C)CO)C(=O)c2cc(NC(=O)Cc3ccccc3)ccc2O1 | inactive
C[C@@H]1CN([C@@H](C)CO)C(=O)c2cc(NS(C)(=O)=O)ccc2O[C@@H](C)CCCCO[C@@H]1CN(C)S(=O)(=O)c1cn(C)cn1 | inactive
C[C@@H]1CN([C@@H](C)CO)C(=O)c2cc(NC(=O)Nc3ccccc3)ccc2O[C@@H](C)CCCCO[C@H]1CN(C)S(=O)(=O)c1ccc(Cl)cc1 | active
C[C@@H]1CN([C@@H](C)CO)C(=O)c2cc(NC(=O)Nc3cccc4ccccc34)ccc2O[C@@H](C)CCCCO[C@@H]1CN(C)S(=O)(=O)c1ccc(Cl)cc1 | inactive
C[C@H](CO)N1C[C@H](C)[C@H](CN(C)S(C)(=O)=O)OCCCC[C@H](C)Oc2ccc(NS(=O)(=O)c3ccccc3)cc2C1=O | inactive
CCN(CC)Cc1ccc(Nc2ccnc3cc(Cl)ccc23)cc1O.Cl.Cl | active
CCOC(=O)c1c(C)cc(OC)cc1O | active
C[C@@H]1CCCCO[C@@H](CN(C)Cc2ccc(C(F)(F)F)cc2)[C@@H](C)CN([C@@H](C)CO)C(=O)c2cc(NC(=O)CCCN(C)C)ccc2O1 | inactive
C[C@H](CO)N1C[C@H](C)[C@H](CN(C)Cc2ccc(-c3ccccc3)cc2)Oc2ccc(NC(=O)Nc3ccccc3)cc2C1=O | inactive
O=C(C[C@H]1C[C@H]2c3cc(NS(=O)(=O)c4ccc(F)cc4)ccc3O[C@H]2[C@@H](CO)O1)NCc1ccc(Oc2ccccc2)cc1 | inactive
C[C@@H]1CCCCO[C@@H](CN(C)C(=O)Nc2ccc(F)cc2)[C@H](C)CN([C@@H](C)CO)C(=O)c2cc(NC(=O)Nc3ccc(F)cc3)ccc2O1 | inactive
CN1CCN(C(=O)C[C@H]2CC[C@H](NC(=O)Cc3ccccn3)[C@H](CO)O2)CC1 | inactive
CC(C)(C)C(=O)OCOP(=O)(OCOC(=O)C(C)(C)C)C(C)(Oc1ccc(O)cc1)P(=O)(OCOC(=O)C(C)(C)C)OCOC(=O)C(C)(C)C | active
C=CC[C@H](CC(=O)NCCO)C(=O)N[C@@H](COC(=O)[C@@H](CC=C)CC(=O)OC(C)(C)C)Cc1ccccc1 | inactive
C[C@@H]1CN([C@@H](C)CO)C(=O)c2cccc(NC(=O)C3CCCCC3)c2O[C@H]1CN(C)C(=O)Nc1cccc2ccccc12 | inactive
COc1ccc(S(=O)(=O)Nc2ccc3c(c2)C(=O)N([C@H](C)CO)C[C@@H](C)[C@@H](CN(C)CC2CCCCC2)OCCCC[C@@H](C)O3)cc1 | active
